Experiment [1] concerns the target Mitogen-activated protein kinase 3 (Homo sapiens) (UniProt P27361). To be noted: at 1 µM.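 Note: values are mean percent inhibition of MAPK3.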
Experiment [2] concerns the target SRSF protein kinase 3 (Homo sapiens) (UniProt Q9UPE1). The conditions noted are these: at 0.1 µM.
Experiment [3] has the same target. The conditions noted are these: at 1 µM.
Experiment [4] has as its target Mitogen-activated protein kinase 14 (Homo sapiens) (UniProt Q16539). The conditions noted are these: at 0.1 µM.
The target is the same in experiment [5]. The conditions noted are these: at 1 µM.
Experiment [6] deals with Mitogen-activated protein kinase 11 (Homo sapiens) (UniProt Q15759). To be noted: at 0.1 µM.
Experiment [7] has the same target. The conditions noted are these: at 1 µM.
Experiment [8] has as its target T1, Mitogen-activated protein kinase 13 (Homo sapiens) (UniProt O15264).
T1 sequence (whole entry): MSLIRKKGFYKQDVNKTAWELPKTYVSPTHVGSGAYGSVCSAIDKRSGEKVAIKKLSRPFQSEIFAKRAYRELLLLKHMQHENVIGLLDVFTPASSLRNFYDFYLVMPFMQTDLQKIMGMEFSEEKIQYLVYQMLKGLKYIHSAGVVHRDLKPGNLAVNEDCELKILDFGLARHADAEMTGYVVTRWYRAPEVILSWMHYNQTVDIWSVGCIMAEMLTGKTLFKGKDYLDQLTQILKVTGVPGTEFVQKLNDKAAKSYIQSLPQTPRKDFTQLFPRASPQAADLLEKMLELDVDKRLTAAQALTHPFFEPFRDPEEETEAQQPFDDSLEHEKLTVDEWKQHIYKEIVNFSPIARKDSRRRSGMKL
The conditions noted are these: at 0.1 µM.

For experiment [9], the target named is T1, Mitogen-activated protein kinase 13 (Homo sapiens). To be noted: at 1 µM.
For experiment [10], the target named is T2, Mitogen-activated protein kinase 12 (Homo sapiens) (UniProt P53778).
T2 sequence (whole entry): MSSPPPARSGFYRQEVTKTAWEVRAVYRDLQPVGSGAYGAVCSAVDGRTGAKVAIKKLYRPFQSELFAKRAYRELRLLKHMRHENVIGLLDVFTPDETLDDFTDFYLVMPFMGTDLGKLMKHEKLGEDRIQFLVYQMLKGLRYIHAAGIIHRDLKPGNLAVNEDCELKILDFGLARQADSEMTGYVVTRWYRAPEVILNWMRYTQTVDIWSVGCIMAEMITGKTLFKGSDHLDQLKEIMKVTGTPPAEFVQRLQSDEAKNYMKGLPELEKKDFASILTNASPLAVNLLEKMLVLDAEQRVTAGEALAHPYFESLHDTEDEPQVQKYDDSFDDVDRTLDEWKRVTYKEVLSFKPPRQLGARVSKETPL
The conditions noted are these: at 0.1 µM.

The target of experiment [11] is T2, Mitogen-activated protein kinase 12 (Homo sapiens). The conditions noted are these: at 1 µM.
Experiment [12] addresses SRSF protein kinase 1 (Homo sapiens) (UniProt Q96SB4). To be noted: at 0.1 µM.
Experiment [13] shares this target. The conditions noted are these: at 1 µM.
Experiment [14] deals with Phosphatidylinositol 4,5-bisphosphate 3-kinase catalytic subunit alpha isoform (Homo sapiens) (UniProt P42336). The conditions noted are these: at 0.1 µM.
Experiment [15] has the same target. The conditions noted are these: at 1 µM.
The target in experiment [16] is T3, Phosphatidylinositol 4,5-bisphosphate 3-kinase catalytic subunit delta isoform (Homo sapiens) (UniProt O00329).
T3 sequence (whole entry): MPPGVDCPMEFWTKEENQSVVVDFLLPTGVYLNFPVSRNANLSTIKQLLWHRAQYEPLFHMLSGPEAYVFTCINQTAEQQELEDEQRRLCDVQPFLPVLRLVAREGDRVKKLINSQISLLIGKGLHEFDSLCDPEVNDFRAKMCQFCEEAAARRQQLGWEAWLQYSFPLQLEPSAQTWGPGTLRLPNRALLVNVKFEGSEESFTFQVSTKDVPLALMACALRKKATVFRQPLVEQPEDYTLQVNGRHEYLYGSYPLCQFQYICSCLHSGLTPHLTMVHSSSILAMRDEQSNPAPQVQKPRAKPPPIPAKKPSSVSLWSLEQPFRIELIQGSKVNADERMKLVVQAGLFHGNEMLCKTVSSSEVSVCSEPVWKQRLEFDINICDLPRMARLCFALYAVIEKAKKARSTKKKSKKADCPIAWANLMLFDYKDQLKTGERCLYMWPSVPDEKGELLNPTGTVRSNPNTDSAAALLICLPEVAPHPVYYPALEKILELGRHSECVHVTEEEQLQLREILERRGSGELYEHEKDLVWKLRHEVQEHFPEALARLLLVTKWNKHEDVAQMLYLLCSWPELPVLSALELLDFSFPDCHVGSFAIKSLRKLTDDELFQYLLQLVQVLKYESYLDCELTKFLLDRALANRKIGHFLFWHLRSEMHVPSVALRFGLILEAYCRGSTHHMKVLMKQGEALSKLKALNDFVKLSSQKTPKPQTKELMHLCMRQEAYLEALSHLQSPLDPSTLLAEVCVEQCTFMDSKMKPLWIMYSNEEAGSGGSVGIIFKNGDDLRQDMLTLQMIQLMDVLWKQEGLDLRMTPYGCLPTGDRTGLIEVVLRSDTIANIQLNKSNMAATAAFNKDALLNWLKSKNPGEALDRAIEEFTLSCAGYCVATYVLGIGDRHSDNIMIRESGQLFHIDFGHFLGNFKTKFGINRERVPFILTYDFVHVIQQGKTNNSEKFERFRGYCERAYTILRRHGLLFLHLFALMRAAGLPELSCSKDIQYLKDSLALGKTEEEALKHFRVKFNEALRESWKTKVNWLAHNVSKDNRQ
The conditions noted are these: at 0.1 µM.

Experiment [17] deals with T3, Phosphatidylinositol 4,5-bisphosphate 3-kinase catalytic subunit delta isoform (Homo sapiens). To be noted: at 1 µM.
The target of experiment [18] is Phosphatidylinositol 4-kinase beta (Homo sapiens) (UniProt Q9UBF8). The conditions noted are these: at 0.1 µM.
Experiment [19] shares this target. The conditions noted are these: at 1 µM.
Experiment [20] deals with Sphingosine kinase 1 (Homo sapiens) (UniProt Q9NYA1). To be noted: at 0.1 µM.

One may read the inhibition as the drop in the measured response relative to a control, in per cent.

Each structure is given as a SMILES string.

Sequence of Phosphatidylinositol 4,5-bisphosphate 3-kinase catalytic subunit alpha isoform (Homo sapiens) (P42336 whole entry, canonical isoform): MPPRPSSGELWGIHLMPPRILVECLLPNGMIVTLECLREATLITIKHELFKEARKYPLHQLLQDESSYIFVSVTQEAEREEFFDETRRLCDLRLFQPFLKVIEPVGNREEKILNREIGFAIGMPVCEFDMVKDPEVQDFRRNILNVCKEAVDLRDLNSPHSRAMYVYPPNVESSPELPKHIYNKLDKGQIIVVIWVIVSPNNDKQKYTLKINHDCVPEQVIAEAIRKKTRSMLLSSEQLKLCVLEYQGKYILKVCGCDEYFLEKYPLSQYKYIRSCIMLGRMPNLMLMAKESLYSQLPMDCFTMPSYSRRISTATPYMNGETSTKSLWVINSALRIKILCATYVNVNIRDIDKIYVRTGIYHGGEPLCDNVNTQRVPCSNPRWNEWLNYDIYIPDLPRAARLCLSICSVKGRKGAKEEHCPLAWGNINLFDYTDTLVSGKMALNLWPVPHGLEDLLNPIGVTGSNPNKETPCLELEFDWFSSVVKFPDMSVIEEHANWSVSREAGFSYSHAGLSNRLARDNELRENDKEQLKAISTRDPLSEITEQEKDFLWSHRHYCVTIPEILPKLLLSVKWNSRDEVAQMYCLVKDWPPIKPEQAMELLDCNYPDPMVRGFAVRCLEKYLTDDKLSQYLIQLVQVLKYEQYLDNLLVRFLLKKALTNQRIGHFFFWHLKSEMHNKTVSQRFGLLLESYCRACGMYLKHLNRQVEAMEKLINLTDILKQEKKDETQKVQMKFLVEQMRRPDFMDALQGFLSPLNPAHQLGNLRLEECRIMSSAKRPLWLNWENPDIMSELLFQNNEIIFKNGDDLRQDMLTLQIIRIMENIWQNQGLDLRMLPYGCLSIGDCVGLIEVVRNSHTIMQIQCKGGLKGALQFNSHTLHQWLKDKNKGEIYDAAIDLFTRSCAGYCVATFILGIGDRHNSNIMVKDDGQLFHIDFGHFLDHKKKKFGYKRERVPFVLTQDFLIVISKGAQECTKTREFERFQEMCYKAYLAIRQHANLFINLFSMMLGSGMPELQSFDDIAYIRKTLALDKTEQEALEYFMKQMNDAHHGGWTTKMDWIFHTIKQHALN
Sequence of SRSF protein kinase 1 (Homo sapiens) (Q96SB4 whole entry): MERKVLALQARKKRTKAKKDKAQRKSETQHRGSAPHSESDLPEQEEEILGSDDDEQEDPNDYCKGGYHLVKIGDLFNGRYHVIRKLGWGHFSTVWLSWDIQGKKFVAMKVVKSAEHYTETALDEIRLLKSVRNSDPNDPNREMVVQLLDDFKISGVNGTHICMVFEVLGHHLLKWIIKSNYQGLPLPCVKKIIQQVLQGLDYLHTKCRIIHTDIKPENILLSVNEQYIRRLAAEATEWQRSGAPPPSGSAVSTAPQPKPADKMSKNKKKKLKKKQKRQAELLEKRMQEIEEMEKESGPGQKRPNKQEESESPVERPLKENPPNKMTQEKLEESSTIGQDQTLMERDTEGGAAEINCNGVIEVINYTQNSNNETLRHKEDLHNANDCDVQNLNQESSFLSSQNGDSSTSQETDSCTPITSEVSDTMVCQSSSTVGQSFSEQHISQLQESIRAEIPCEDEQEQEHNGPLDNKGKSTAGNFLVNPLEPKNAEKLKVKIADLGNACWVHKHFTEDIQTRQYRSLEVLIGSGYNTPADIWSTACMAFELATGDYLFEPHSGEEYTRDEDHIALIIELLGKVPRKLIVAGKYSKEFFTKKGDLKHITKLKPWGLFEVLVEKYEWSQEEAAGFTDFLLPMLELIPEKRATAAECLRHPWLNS
Sequence of Phosphatidylinositol 4-kinase beta (Homo sapiens) (Q9UBF8 2-816 limits assumed): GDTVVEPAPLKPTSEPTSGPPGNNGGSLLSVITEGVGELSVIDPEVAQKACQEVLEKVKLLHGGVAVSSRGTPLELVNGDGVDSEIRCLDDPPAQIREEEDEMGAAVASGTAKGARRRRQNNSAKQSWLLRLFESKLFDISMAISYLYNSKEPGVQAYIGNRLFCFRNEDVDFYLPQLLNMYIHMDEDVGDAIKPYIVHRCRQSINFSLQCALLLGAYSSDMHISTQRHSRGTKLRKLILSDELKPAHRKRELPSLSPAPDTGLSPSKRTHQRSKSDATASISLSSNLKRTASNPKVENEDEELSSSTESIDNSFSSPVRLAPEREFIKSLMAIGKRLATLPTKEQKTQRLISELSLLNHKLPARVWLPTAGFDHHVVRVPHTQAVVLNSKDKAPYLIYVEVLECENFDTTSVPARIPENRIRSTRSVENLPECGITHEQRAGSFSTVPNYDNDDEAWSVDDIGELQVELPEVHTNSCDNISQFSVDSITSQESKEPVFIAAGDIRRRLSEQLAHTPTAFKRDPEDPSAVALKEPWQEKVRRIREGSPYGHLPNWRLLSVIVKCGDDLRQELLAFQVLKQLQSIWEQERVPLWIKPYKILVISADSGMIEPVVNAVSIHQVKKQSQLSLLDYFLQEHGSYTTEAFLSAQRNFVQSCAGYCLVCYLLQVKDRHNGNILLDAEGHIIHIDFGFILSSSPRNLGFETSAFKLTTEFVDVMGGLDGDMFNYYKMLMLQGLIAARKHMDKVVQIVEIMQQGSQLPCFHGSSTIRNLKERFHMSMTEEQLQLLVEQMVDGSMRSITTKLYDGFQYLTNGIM
Sequence of SRSF protein kinase 3 (Homo sapiens) (Q9UPE1 whole entry): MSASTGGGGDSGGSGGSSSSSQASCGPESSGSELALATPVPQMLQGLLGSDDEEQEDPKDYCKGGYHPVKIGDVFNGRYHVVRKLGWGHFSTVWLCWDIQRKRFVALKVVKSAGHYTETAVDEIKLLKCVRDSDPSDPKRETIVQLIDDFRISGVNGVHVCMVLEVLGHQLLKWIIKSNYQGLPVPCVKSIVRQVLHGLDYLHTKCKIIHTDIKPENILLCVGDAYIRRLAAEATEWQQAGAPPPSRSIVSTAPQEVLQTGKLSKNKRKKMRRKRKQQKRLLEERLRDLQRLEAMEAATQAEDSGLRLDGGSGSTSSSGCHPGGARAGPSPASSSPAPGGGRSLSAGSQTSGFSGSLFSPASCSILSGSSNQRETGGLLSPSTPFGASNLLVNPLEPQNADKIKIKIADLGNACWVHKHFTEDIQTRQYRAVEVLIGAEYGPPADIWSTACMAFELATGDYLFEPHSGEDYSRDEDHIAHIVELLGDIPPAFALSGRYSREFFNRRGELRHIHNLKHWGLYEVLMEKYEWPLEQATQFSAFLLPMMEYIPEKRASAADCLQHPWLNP
Sequence of Sphingosine kinase 1 (Homo sapiens) (Q9NYA1 whole entry): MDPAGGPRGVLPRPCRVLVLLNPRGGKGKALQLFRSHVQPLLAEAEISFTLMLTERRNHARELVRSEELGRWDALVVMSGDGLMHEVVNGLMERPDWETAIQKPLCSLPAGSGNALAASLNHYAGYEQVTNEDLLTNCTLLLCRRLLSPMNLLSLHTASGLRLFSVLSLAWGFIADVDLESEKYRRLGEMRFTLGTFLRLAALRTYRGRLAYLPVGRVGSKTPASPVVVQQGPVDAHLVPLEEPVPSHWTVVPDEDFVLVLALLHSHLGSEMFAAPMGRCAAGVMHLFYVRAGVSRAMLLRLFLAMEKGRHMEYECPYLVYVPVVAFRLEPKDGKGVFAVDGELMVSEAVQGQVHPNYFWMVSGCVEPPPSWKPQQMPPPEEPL
Sequence of Mitogen-activated protein kinase 11 (Homo sapiens) (Q15759 whole entry): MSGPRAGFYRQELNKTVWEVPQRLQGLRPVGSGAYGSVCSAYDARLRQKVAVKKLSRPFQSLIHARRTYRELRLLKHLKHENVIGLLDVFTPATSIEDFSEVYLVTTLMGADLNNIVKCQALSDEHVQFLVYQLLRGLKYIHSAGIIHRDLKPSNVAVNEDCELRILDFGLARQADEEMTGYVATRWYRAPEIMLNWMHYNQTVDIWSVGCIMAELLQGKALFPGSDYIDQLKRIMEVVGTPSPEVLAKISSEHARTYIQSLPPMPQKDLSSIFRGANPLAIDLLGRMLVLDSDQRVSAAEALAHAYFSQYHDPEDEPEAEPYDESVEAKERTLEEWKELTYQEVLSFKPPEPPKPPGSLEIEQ
Sequence of Mitogen-activated protein kinase 3 (Homo sapiens) (P27361 whole entry): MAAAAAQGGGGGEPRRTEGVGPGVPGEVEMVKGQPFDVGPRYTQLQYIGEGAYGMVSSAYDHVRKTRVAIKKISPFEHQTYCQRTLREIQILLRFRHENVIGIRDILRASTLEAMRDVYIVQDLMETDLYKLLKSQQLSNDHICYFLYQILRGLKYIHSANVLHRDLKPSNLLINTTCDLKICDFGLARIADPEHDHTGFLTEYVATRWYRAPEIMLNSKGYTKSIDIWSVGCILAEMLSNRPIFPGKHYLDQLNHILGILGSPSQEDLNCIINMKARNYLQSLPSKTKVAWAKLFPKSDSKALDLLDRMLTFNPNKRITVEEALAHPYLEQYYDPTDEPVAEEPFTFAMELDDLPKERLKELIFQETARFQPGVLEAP
Sequence of Mitogen-activated protein kinase 14 (Homo sapiens) (Q16539 whole entry): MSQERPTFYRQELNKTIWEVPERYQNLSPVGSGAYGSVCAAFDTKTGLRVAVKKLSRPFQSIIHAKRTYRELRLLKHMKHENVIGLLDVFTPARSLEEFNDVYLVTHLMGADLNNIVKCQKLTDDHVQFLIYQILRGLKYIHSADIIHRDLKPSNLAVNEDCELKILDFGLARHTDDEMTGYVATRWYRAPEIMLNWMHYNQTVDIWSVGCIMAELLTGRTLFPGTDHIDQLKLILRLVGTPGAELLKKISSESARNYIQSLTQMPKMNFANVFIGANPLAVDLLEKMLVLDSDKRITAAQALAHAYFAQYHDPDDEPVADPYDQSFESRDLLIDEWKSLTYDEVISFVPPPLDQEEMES

With `Cc1ccc(NC(=O)CC2CC2)cc1-c1ccc(C(=O)NCC2CC2)cc1`, the inhibition in experiment [1] was 3.92%; in [2], -0.32%; in experiment [3] it was 3.16%; in [4], 29.7%; in experiment [5], 74.3%; in experiment [6] it was 17.2%. Also, the inhibition is 60.8% in [7]; 3.22% in [8]; 4.09% in experiment [9]; 0.38% in experiment [10]; 2.02% in experiment [11]; -0.1% in [12]. The inhibition is 1.32% in experiment [13]; 2.05% in [14]; 3.63% in [15]; 0.9% in [16]; 1.78% in experiment [17]; -3.28% in [18]. Further, the inhibition in [19] is -2.41%; in experiment [20], -0.38%.

`NS(=O)(=O)c1cccc(-c2cc3ccncc3cc2OCc2ccccc2)c1`: the inhibition in [1] is 4.26%; in experiment [2], -0.37%; in experiment [3] it was -1.61%; in experiment [4], 2.47%; in experiment [5], 8.87%; in experiment [6] it was 3.17%. For the same molecule, the inhibition in experiment [7] was 5.6%; in experiment [8], -1.11%; in experiment [9], 5.95%; in [10], 0.96%; in [11] it was 3.69%; in experiment [12], -1.98%. Besides, the inhibition in experiment [13] is -2.89%; in [14] it was 4.56%; in experiment [15], 6.5%; in [16], 2.08%; in experiment [17], 5.47%; in [18], -1.89%. Further, the inhibition in [19] was -5.37%; in experiment [20], 0.1%.

For `CCn1c(-c2nonc2N)nc2ccc(F)cc21`, the inhibition in experiment [1] is 7.45%; in experiment [2] it was -2.41%; in experiment [3] it was -1.12%; in experiment [4], 5.24%; in experiment [5] it was 8.37%; in [6] it was 7.69%. Moreover, the inhibition in experiment [7] was 9.2%; in [8], 2.3%; in experiment [9], 6.26%; in experiment [10], 3.81%; in [11] it was 3.36%; in [12], -1.22%. For the same molecule, the inhibition is 2.61% in experiment [13]; 4.99% in experiment [14]; 4.15% in experiment [15]; 3.09% in [16]; 2.96% in experiment [17]; -0.18% in [18]. Moreover, the figures for the inhibition in experiment [19] and in [20] were 6.29% and 0.88%, respectively.

`CN(C)C(=O)O[C@H]1CN[C@H](C#Cc2cc3ncnc(Nc4ccc(OCc5cccc(F)c5)c(Cl)c4)c3s2)C1`: the inhibition in experiment [1] was 3.14%; in experiment [2], 0.23%; in experiment [3] it was -1.8%; in [4], 1.35%; in [5], 7%; in [6], 0.51%. Moreover, the inhibition is 1.53% in experiment [7]; -0.2% in experiment [8]; 2.51% in [9]; 0.18% in [10]; 1.22% in [11]; -0.93% in experiment [12]. The inhibition in [13] was -1.25%; in experiment [14], 1.47%; in [15], 31.7%; in experiment [16], 1.7%; in experiment [17], 17.4%; in experiment [18], 4.95%. For the same molecule, the values for the inhibition in [19] and in [20] were -3.29% and 0.36%, respectively.

`Cc1cc(Cl)cc2c1NC(=O)C2=NNc1ccc(S(N)(=O)=O)cc1`: the inhibition in experiment [1] was 4.37%; in experiment [2], 0.26%; in [3], -0.13%; in experiment [4], -2.89%; in experiment [5], 3.98%; in [6], 3.77%. Besides, the inhibition in [7] was 7.2%; in experiment [8], -1.04%; in [9], 1.98%; in experiment [10], 0.32%; in experiment [11], 2.01%; in experiment [12], -1.22%. In addition, the inhibition in experiment [13] is 1.09%; in [14], 0.48%; in [15], 1.85%; in [16], 0.72%; in [17] it was 4.67%; in [18], -5.44%. The inhibition in [19] is 3.24%; in [20], 0.93%.

For `O=C1Nc2ccccc2/C1=C/Nc1ccc2[nH]c(=O)[nH]c2c1`, the inhibition in [1] was 3.88%; in [2], -2.26%; in experiment [3], -0.78%; in [4] it was 11.6%; in experiment [5], 11.5%; in [6], 5.12%. Further, the inhibition was 9.63% in experiment [7]; 3.8% in [8]; 4.97% in experiment [9]; 0.57% in experiment [10]; 3.5% in experiment [11]; -1.11% in experiment [12]. The inhibition was -0.39% in experiment [13]; 4.42% in experiment [14]; 4.19% in experiment [15]; 1.87% in experiment [16]; 2.83% in experiment [17]; -0.1% in experiment [18]. The inhibition in [19] is 2.4%; in experiment [20], 11.5%.

On to `C[C@@H](Oc1cc(-n2cnc3ccc(OCC4CCN(C)CC4)cc32)sc1C(N)=O)c1ccccc1C(F)(F)F`, for which the inhibition in [1] is -0.11%; in [2], 0.22%; in [3] it was 0.15%; in experiment [4] it was -2.1%; in experiment [5], 1.86%; in experiment [6] it was 1.51%. Besides, the inhibition is 3.33% in experiment [7]; -2.92% in experiment [8]; -3.87% in experiment [9]; -1.88% in experiment [10]; -2.08% in experiment [11]; -0.56% in [12]. The inhibition in [13] is 1.16%; in experiment [14], -1.6%; in [15] it was 13.3%; in experiment [16], 2.19%; in experiment [17], 55.9%; in experiment [18] it was 6.54%. For the same molecule, the figures for the inhibition in [19] and in experiment [20] were 0.1% and 0.59%, respectively.

Source of the values: ChEMBL document CHEMBL1961873, “Compounds: GSK PKIS; Assays: Nanosyn kinase panel” (2012).
